The OligoGym collection

Target: STARD3NL
Experiment: pooled miR-30 sensor sort-seq; sequence = guide strand
Settings: shRNA
Further: reference of the scale not given here.

Sequence	sensor-assay potency score (higher = more potent)
TAAATAAATCTTTATTAGCTGT	-0.476
TTTGCTAGTAAAAAGGCACTGG	0.563
TGAAGCATCCTGAACTATCAGG	-0.809
TTGAAATCCAGGAACCACGTCT	0.74
TATTACAATAAATAAATCTTTA	-1.13
TACTTCAATATATTAAGTCTTT	-0.927
TTTAACTCTATTATCCACAGTA	0.804
TTTAAATCGAAAAACTGCCAGA	-0.348
TTCAACTTTACTGTCGACAGGG	0.68
TTGATTAGGAATACAGCACAAG	-0.839
TTAGCTGTTCAATAAAGCCAGC	-0.902
TTTCTTCTTCTGCTTCTTGAGG	-0.759

Target: STARD3
Experiment: as above
Settings: shRNA

Sequence	sensor-assay potency score (higher = more potent)
TTCATTATTCTTCTCAAACTTC	-0.376
TTGTTCCACAGCACCATCCTCT	-0.73
TTCCACTCGCTGCAGGATCTGG	-1.17
TTTTCTTCCCAGCAACTTCTTC	-1.04
TGTCTTGTTCCACAGCACCATC	-1.77
TTCAGGATAAACGTCTTGCCGT	-0.566
TTCCACAGCACCATCCTCTCGG	0.506
TAGGACTTTGAAGTCAAGGAAC	-1.37
